Data on 5 molecules can be found in PubChem BioAssay (EPA / NIEHS).

Each structure is given as a SMILES string. Where “and” joins values, the source holds several entries; their conditions need not be identical. Equal values may be shown once. The source holds several records for some structures; these can differ, active in one and inactive in another. Calls of active or inactive are those of the source. The calls were made as follows: active = hit-call score of the fitted dose curve at least 0.9, where 1 is the maximum; inactive = score below 0.9.

Read-out in assay [1]: Vascular endothelial growth factor receptor 2 (Homo sapiens) (UniProt P35968)
In words: BSK_4H_VEGFRII: BioMAP Diversity Plus: 4H Assay for Vascular endothelial growth factor receptor 2 (VEGFR2) Biomarker Activity (AID 2283031).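 As to AC50: cell-surface VEGFR2 protein level quantified by ELISA.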 The conditions noted are these: primary human endothelial cells (HUVEC); actives raise or lower the signal. A digest of the protocol: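 ELISA read-out of VEGFRII in primary human umbilical vein endothelium, taken 24 h after chemical treatment. Responses are expressed relative to DMSO, with bidirectional fitting.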

Read-out in assay [2]: Human Leukocyte Antigen - DR isotype (HLADR), HLA-DRA (gene 3122)
In words: BSK_BE3C_HLADR: BioMAP Diversity Plus: BE3C Assay for Human Leukocyte Antigen - DR isotype (HLADR) Biomarker Activity (AID 2283032). To be noted: primary human bronchial epithelial cells; actives raise or lower the signal. In a few lines:
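ELISA read-out of HLA-DR on human lung bronchial epithelial primary cells, measured 24 h post-dosing. Both increases and decreases were scored relative to DMSO vehicle.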

Read-out in assay [3]: Vascular cell adhesion molecule 1 (VCAM1), VCAM1 (gene 7412)
Put plainly: BSK_4H_VCAM1: BioMAP Diversity Plus: 4H Assay for Vascular cell adhesion molecule 1 (VCAM1) Biomarker Activity (AID 2283033).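 As to outcome: cell-surface VCAM-1 protein measured by ELISA.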 The conditions noted are these: primary human endothelial cells (HUVEC); actives raise or lower the signal. In a few lines:
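ELISA read-out of VCAM-1 on human umbilical vein endothelium 24 hours after chemical dosing; gain or loss of signal was fitted relative to DMSO, with sulforhodamine B staining of parallel cultures flagging overt cytotoxicity.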

Read-out in assay [4]: Monokine induced gamma interferon (MIG), CXCL9 (gene 4283)
Put plainly: BSK_BE3C_MIG: BioMAP Diversity Plus: BE3C Assay for Monokine induced gamma interferon (MIG) Biomarker Activity (AID 2283035).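 As to outcome: MIG protein measured by ELISA in BE3C cultures after 24 h of dosing.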 To be noted: primary human bronchial epithelial cells; actives raise or lower the signal. In a few lines:
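ELISA read-out of MIG in human lung bronchial epithelial primary cultures, 24 h post-dosing. Bidirectional curve fit vs DMSO baseline.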

Read-out in assay [5]: Transforming growth factor beta 1 (TGFb1), TGFB1 (gene 7040)
In words: BSK_BE3C_TGFb1: BioMAP Diversity Plus: BE3C Assay for Transforming growth factor beta 1 (TGFb1) Biomarker Activity (AID 2283036;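 as to outcome: TGF-b1 protein level measured by ELISA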). To be noted: primary human bronchial epithelial cells; actives raise or lower the signal. In a few lines:
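Primary human lung bronchial epithelial cells; compound exposure 24 h; TGF-b1 by ELISA; bidirectional fit, DMSO baseline. Parallel SRB total-protein staining for cytotoxicity.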

Read-out in assay [6]: Plasminogen activator inhibitor-1 (PAI1), SERPINE1 (gene 5054)
Put plainly: BSK_BE3C_PAI1: BioMAP Diversity Plus: BE3C Assay for Plasminogen activator inhibitor-1 (PAI1) Biomarker Activity (AID 2283037). To be noted: primary human bronchial epithelial cells; actives raise or lower the signal. In a few lines:
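Primary human lung bronchial epithelial cells; chemical dosing; 24 h; PAI-1 measured by ELISA; bidirectional fit referenced to DMSO as negative control.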

Read-out in assay [7]: urokinase plasminogen activator (uPA), PLAU (gene 5328)
In words: BSK_BE3C_uPA: BioMAP Diversity Plus: BE3C Assay for urokinase plasminogen activator (uPA) Biomarker Activity (AID 2283038).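 As to outcome: uPA protein level quantified by ELISA in cell cultures; uPA read one day after compound addition.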 The conditions noted are these: primary human bronchial epithelial cells; actives raise or lower the signal. A digest of the protocol:
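Bronchial epithelial cells (human, primary); chemical 24 h; uPA by ELISA; bidirectional fit vs DMSO. SRB (0.1%, after 10% TCA fixation, 560 nm) in parallel cultures for cytotoxicity.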

Read-out in assay [8]: Urokinase-type plasminogen activator receptor (uPAR), PLAUR (gene 5329)
Put plainly: BSK_BE3C_uPAR: BioMAP Diversity Plus: BE3C Assay for Urokinase-type plasminogen activator receptor (uPAR) Biomarker Activity (AID 2283039).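 As to outcome: uPAR protein level measured by ELISA on the cells; cells exposed to compound for one day before measurement.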 To be noted: primary human bronchial epithelial cells; actives raise or lower the signal. In a few lines: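 Human bronchial epithelial primary cells; chemical exposure 24 h; uPAR by ELISA; bidirectional fit vs DMSO control.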

Read-out in assay [9]: Interleukin-6 (IL6), IL6 (gene 3569)
Put plainly: BSK_CASM3C_IL6: BioMAP Diversity Plus: CASM3C Assay for Interleukin-6 (IL6) Biomarker Activity for (AID 2283040). The conditions noted are these: primary human coronary artery smooth muscle cells; actives raise or lower the signal.

Read-out in assay [10]: Tissue plasminogen activator (tPA), PLAT (gene 5327)
In words: BSK_BE3C_tPA: BioMAP Diversity Plus: BE3C Assay for Tissue plasminogen activator (tPA) Biomarker Activity (AID 2283041).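 As to outcome: tPA level quantified by ELISA one day after compound addition.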 The conditions noted are these: primary human bronchial epithelial cells; actives raise or lower the signal. A digest of the protocol:
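Primary human lung bronchial epithelial cultures receive test chemical; after 24 h, tPA is quantified by ELISA, and gain or loss of signal is fitted bidirectionally relative to DMSO baseline.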

Read-out in assay [11]: Interleukin-8 (IL8), CXCL8 (gene 3576)
Put plainly: BSK_CASM3C_IL8: BioMAP Diversity Plus: CASM3C Assay for Interleukin-8 (IL8) Biomarker Activity (AID 2283042).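 Also: IL-8 protein level quantified by ELISA.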 To be noted: primary human coronary artery smooth muscle cells; actives raise or lower the signal.

Read-out in assay [12]: Human Leukocyte Antigen - DR isotype (HLADR), HLA-DRA (gene 3122)
In words: BSK_CASM3C_HLADR: BioMAP Diversity Plus: CASM3C Assay for Human Leukocyte Antigen - DR isotype (HLADR) Biomarker Activity (AID 2283043).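 Also: cell-surface HLA-DR protein level quantified by ELISA.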 To be noted: primary human coronary artery smooth muscle cells; actives raise or lower the signal.

Read-out in assay [13]: Macrophage colony-stimulating factor (MCSF), CSF1 (gene 1435)
Put plainly: BSK_CASM3C_MCSF: BioMAP Diversity Plus: CASM3C Assay for Macrophage colony-stimulating factor (MCSF) Biomarker Activity (AID 2283044).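 Also: M-CSF protein amount quantified by ELISA after 24 h exposure.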 To be noted: primary human coronary artery smooth muscle cells; actives raise or lower the signal.

Read-out in assay [14]: Low-density lipoprotein receptor (LDLR), LDLR (gene 3949)
Put plainly: BSK_CASM3C_LDLR: BioMAP Diversity Plus: CASM3C Assay for Low-density lipoprotein receptor (LDLR) Biomarker Activity (AID 2283045).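 Also: LDLR protein level on the cell surface quantified by ELISA.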 The conditions noted are these: primary human coronary artery smooth muscle cells; actives raise or lower the signal.

Read-out in assay [15]: Monocyte Chemoattractant Protein-1 (MCP1), CCL2 (gene 6347)
Put plainly: BSK_CASM3C_MCP1: BioMAP Diversity Plus: CASM3C Assay for Monocyte Chemoattractant Protein-1 (MCP1) Biomarker Activity (AID 2283046).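 Also: MCP-1 level quantified by ELISA 24 h after dosing.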 To be noted: primary human coronary artery smooth muscle cells; actives raise or lower the signal.

A short description of assay [16]: BSK_CASM3C_Proliferation: Cell Proliferation Assessment in the BioMAP Diversity Plus: CASM3C Assay (AID 2283047).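 Also: sulforhodamine B total protein stain as relative cell number at 560 nm; sub-confluent cells exposed 48 h before staining; fitted both ways against DMSO so gain or loss of cell number.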 The conditions noted are these: primary human coronary artery smooth muscle cells.
Read-out in assay [17]: Monokine induced gamma interferon (MIG), CXCL9 (gene 4283)
Put plainly: BSK_CASM3C_MIG: BioMAP Diversity Plus: CASM3C Assay for Monokine induced gamma interferon (MIG) Biomarker Activity (AID 2283048).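 Also: MIG protein level measured by ELISA.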 The conditions noted are these: primary human coronary artery smooth muscle cells; actives raise or lower the signal.

Read-out in assay [18]: serum amyloid A (SAA), SAA1 (gene 6288)
Put plainly: BSK_CASM3C_SAA: BioMAP Diversity Plus: CASM3C Assay for serum amyloid A (SAA) Biomarker Activity (AID 2283049).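 Also: SAA protein level quantified by ELISA.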 The conditions noted are these: primary human coronary artery smooth muscle cells; actives raise or lower the signal.

The nature of assay [19]: BSK_CASM3C_SRB: Viability Assessment in the BioMAP Diversity Plus: CASM3C Assay (AID 2283050).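 Also: total protein by SRB staining as cytotoxicity measure in parallel cultures.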 The conditions noted are these: primary human coronary artery smooth muscle cells.
Read-out in assay [20]: Interferon-gamma inducible Protein 10 (IP10), CXCL10 (gene 3627)
Put plainly: BSK_BE3C_IP10: BioMAP Diversity Plus: BE3C Assay for Interferon-gamma inducible Protein 10 (IP10) Biomarker Activity (AID 2283034). The conditions noted are these: primary human bronchial epithelial cells; actives raise or lower the signal. In a few lines:
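Chemical is dosed onto human lung bronchial epithelial primary cells, cultures are incubated 24 h, and IP-10 is then quantified by ELISA. Gain or loss of signal is fitted in both directions relative to DMSO.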

A word on the AC50: it is the concentration giving half of the maximal activity seen. As to `CCCCc1oc2ccccc2c1C(=O)c1cc(I)c(OCCN(CC)CC)c(I)c1`, the AC50 was 21.2 µM (active) in assay [1]; 15.1 µM (active) in assay [2]; 19.6 µM (active) in assay [3]; 23.3 µM (active) in assay [4]; 12.2 µM (active) in assay [5]; 18.8 µM (active) in assay [6]. Further, the AC50 is 20.1 µM (active) in assay [7]; 20.6 µM (active) in assay [8]; 27.8 µM (active) in assay [9]; 9.06 µM (active) in assay [10]; 23.9 µM (active) in [11]; 5.94 µM (active) in [12]. Also, the AC50 was 22 µM (active) in assay [13]; 27.2 µM (active) in [14]; 25.1 µM (active) in assay [15]; 8.1 µM (active) in [16]; 24 µM (active) in assay [17]; 12.4 µM (active) in assay [18]. In [19], the AC50 is 18.9 µM (active).

As to `CCCCCCCCCCCCCCCCCC[N+](C)(C)Cc1ccccc1`, the outcome in assay [1], in [5], in [6], in assay [8] and in [10] was inactive. The AC50 is 2.05 µM (active) in assay [2]; 2.8 µM (active) in assay [3]; 4.27 µM (active) in assay [20]; 5.77 µM (active) in [4]; 10 µM (active) in assay [7]; 4.87 µM (active) in assay [9]. Besides, the AC50 was 12.6 µM (active) in assay [11]; 3.45 µM (active) in assay [12]; 5.5 µM (active) in assay [13]; 6.53 µM (active) in assay [14]; 5.29 µM (active) in assay [15]; 2.74 µM (active) in [16]. Also, the AC50 in [17] was 15.4 µM (active); in [18], 2.72 µM (active); in assay [19], 2.75 µM (active).

Turning to `CC1=NN(c2ccccc2)C(=O)C1`, the result in assay [1], in [2], in assay [3], in assay [20], in assay [4] and in assay [5] was inactive. For the same molecule, the outcome in assay [6], in assay [7], in [8], in assay [9], in assay [10] and in assay [11] was inactive. The result in assay [12], in assay [13], in assay [14], in assay [15], in assay [16] and in assay [17] was inactive. The outcome in [18] and in [19] was inactive.

`O=P(O)(O)CCC(F)(F)C(F)(F)C(F)(F)C(F)(F)C(F)(F)C(F)(F)C(F)(F)C(F)(F)F`: the result in assay [1], in assay [2], in assay [3], in assay [20], in [4] and in [6] was inactive. The outcome in [7], in assay [8], in assay [9], in [11], in assay [12] and in [13] was inactive. Moreover, the outcome in assay [14], in [15], in [16], in assay [17], in assay [18] and in assay [19] was inactive. In addition, the concentration at half-maximal activity (AC50) in assay [10] is 1.08 µM (active) and 5.14 µM (active); in [16] it was 9.07 µM (active).

Take `CC[N+](CC)(CC)Cc1ccccc1`: the result in assay [1], in assay [2], in [3], in assay [4], in [5] and in assay [6] was inactive. In addition, the outcome in assay [7], in assay [8], in assay [10], in assay [11], in assay [12] and in [13] was inactive. The outcome in assay [14], in assay [15], in assay [16], in [17], in assay [18] and in [19] was inactive. Moreover, the AC50 in assay [9] was 0.0875 µM (active).
